Inconclusive results are not listed. Unless noted, the call rests on the fitted dose curve; in most records, active means well fitted curve in either direction with a large enough effect (not every such curve was filed as active); inconclusive means small, poorly fitted or top-dose-only effect, or another doubt; inactive means flat fitted curve, though single readings scatter.
Legend:
[1] = AP1 Signaling Pathway (AID 357); conditions: ME-180 AP-1-bla reporter, EGF-induced, beta-lactamase ratio, 5 h; at 17.2 µM (top of the series) unless noted; further: on the % scale 0 is the no-effect control and ±100 the full control effect
Procedure, shortened: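 ME-180 cells with beta-lactamase reporter under AP-1 response element, stimulated with EC50 EGF; compounds tested in titration series, 5 h at 37 °C. CCF4 substrate added 2.5 h at room temperature; 460/530 nm emission ratio gave %activity and AC50.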

[2] = Stat Signaling Pathway (AID 446); conditions: ME-180 SIE beta-lactamase reporter, IL-6 stimulated, 5 h; at 17.2 µM (top of the series) unless noted;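 further: ME-180 cervical cancer cells given 40 pM IL-6 alongside compound; SIE-controlled beta-lactamase reporter measured as 460/530 nm FRET emission ratio; on the % scale 0 is the no-effect control and ±100 the full control effect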
Procedure, shortened: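 ME-180 SIE-bla cells; overnight plating; cpd + IL-6 40 pM, 5 h, 37 C; LiveBLAzer 2.5 h RT; 460/530 nm emission ratio. Normalized to 300 pM IL-6 and 125 nM JAK inhibitor controls.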

[3] = molecular target: Glucocorticoid receptor (Homo sapiens) (UniProt P04150); test: GR-GFP Redistribution (AID 450;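 active means compounds whose dose series gives a full or clear partial fitted curve of increased nuclear translocation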; further: potency means the concentration at half of the fitted maximal effect)
Sequence of Glucocorticoid receptor (Homo sapiens) (P04150 whole entry, looked up): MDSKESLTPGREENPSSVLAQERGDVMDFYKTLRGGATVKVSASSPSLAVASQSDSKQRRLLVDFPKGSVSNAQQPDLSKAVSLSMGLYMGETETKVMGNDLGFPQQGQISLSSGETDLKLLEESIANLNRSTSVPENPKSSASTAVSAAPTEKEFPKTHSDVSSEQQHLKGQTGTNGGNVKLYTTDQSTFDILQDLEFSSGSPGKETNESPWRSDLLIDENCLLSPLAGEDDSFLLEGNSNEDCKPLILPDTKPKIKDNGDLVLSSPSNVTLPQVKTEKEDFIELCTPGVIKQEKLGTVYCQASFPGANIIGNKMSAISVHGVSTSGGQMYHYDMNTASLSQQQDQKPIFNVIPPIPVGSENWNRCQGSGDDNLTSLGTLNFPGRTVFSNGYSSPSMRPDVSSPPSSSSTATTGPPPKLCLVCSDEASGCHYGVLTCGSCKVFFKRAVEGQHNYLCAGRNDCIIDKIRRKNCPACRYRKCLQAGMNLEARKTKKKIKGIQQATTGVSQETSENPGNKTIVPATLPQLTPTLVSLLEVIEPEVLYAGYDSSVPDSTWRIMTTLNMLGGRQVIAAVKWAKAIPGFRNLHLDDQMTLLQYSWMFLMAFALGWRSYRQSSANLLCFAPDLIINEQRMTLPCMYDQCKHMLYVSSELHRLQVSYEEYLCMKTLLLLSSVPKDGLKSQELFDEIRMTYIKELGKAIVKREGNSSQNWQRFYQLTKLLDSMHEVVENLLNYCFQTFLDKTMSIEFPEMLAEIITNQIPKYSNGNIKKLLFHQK

COc1cccc(CNc2ncc(Br)cc2Br)c1O
inactive: activity change, negative = inhibition [1] -6.72% | activity, negative = inhibition [2] -21.8% | Potency [3] > 20.6 µM

CC1CCN(c2[nH]c(=S)c(C#N)c3c2CCCC3)CC1
inactive: activity change, negative = inhibition [1] 10.9% | activity, negative = inhibition [2] -15.1% | Potency [3] > 20.6 µM

COC(=O)CSc1nc(-c2cccs2)ccc1C#N
inactive: activity change, negative = inhibition [1] -2.59% | activity, negative = inhibition [2] -2.18% | Potency [3] > 20.6 µM

COc1ccc(OC)c(NS(=O)(=O)c2ccc(N3CCCC3=O)cc2)c1
inactive: activity change, negative = inhibition [1] 18.1% | activity, negative = inhibition [2] 11.3% | Potency [3] > 20.6 µM

CCC1(C)Cc2c(sc3c2c(=O)n(C)c2nnc(SCc4ccccc4)n32)CO1 (configuration not stated)
inactive: activity change, negative = inhibition [1] -2.66% | activity, negative = inhibition [2] 1.36% | Potency [3] > 20.6 µM

Cc1[nH]c2ccc(F)cc2c(=O)c1SC(F)(F)C(F)C(F)(F)F (configuration not stated)
inactive: activity change, negative = inhibition [1] -31.7% | activity, negative = inhibition [2] -1.13% | Potency [3] > 20.6 µM

CCCCc1c(O)nc(SCCN(C)C)n(-c2ccccc2)c1=O
inactive: activity change, negative = inhibition [1] 10% | activity, negative = inhibition [2] 2.07% | Potency [3] > 20.6 µM

CCOC(=O)c1c(C)n(C)c2ccc(OC)c(NC(=O)CCN3CCSCC3)c12
inactive: activity change, negative = inhibition [1] 2.45% | activity, negative = inhibition [2] 7.06% | Potency [3] > 20.6 µM

COc1ccc(CSC2=NCCN2)cc1Cl
inactive: activity change, negative = inhibition [1] 15.6% | activity, negative = inhibition [2] 8.84% | Potency [3] > 20.6 µM

CCc1nc2c(sc3nc(N4CCOCC4)c4c(c32)CC(C)(C)OC4)c(=O)o1
inactive: activity change, negative = inhibition [1] 3.92% | activity, negative = inhibition [2] -6.95% | Potency [3] > 20.6 µM

COc1ccc(Cn2c(N)c(C#N)c3nc4ccccc4nc32)cc1OC
inactive: activity change, negative = inhibition [1] -3.62% | activity, negative = inhibition [2] 11.6% | Potency [3] > 20.6 µM

CN(Cc1c(O)ccc2c1oc(=O)c1ccccc12)C1CCCCC1
inactive: activity change, negative = inhibition [1] 2.27% | activity, negative = inhibition [2] 4.77% | Potency [3] > 20.6 µM

N#CCSc1nc2sc3c(c2c(=O)n1C1CCCCC1)CCCC3
inactive: activity change, negative = inhibition [1] -7.41% | activity, negative = inhibition [2] 6.22% | Potency [3] > 20.6 µM

N#Cc1c(N2CCOCC2)nc(-c2ccco2)c2c1CCCC2
inactive: activity change, negative = inhibition [1] 2.51% | activity, negative = inhibition [2] 4.59% | Potency [3] > 20.6 µM

CCN(CC)C(=O)CSc1nc2ccccc2c(=O)n1CC1CCCCC1
inactive: activity change, negative = inhibition [1] -21.3% | activity, negative = inhibition [2] -17.5% | Potency [3] > 20.6 µM

Cc1cccc(NC(=O)c2c(C)cc(=O)oc2C)n1
inactive: activity change, negative = inhibition [1] -0.882% | activity, negative = inhibition [2] 4.29% | Potency [3] > 20.6 µM

N#Cc1c(NCCCO)nc(-c2ccccc2)c2c1CCCC2
inactive: activity change, negative = inhibition [1] -2.16% | activity, negative = inhibition [2] -5.59% | Potency [3] > 20.6 µM

CN=C(c1ccco1)n1c(=S)nc(-c2ccco2)n(C)c1=S
inactive: activity change, negative = inhibition [1] 10.9% | activity, negative = inhibition [2] 15.6% | Potency [3] > 20.6 µM

Cn1c(=O)c2c(nc(SCCN3CCCCC3)n2Cc2ccc(Cl)cc2)n(C)c1=O
inactive: activity change, negative = inhibition [1] 11.2% | activity, negative = inhibition [2] -9.94% | Potency [3] > 20.6 µM

C=CCN(CC=C)c1nc2ccccc2nc1C(C#N)C(=O)OC(C)C (configuration not stated)
inactive: activity change, negative = inhibition [1] -13.3% | activity, negative = inhibition [2] -28.3% | Potency [3] > 20.6 µM

O=c1c2ccccc2[nH]c(=S)n1CCN1CCC(=C(c2ccc(F)cc2)c2ccc(F)cc2)CC1
inactive: activity change, negative = inhibition [1] 10.4% | activity, negative = inhibition [2] -6.03% | Potency [3] > 20.6 µM

CCCC(=O)N1CCN(c2nc(CC(C)C)c3c(c2C#N)CCC3)CC1
inactive: activity change, negative = inhibition [1] -11.7% | activity, negative = inhibition [2] -1.27% | Potency [3] > 20.6 µM

C=CCOc1nc2c(c(=O)n(C)c(=O)n2C)n1Cc1c(Cl)cccc1Cl
inactive: activity change, negative = inhibition [1] 0.413% | activity, negative = inhibition [2] 3.61% | Potency [3] > 20.6 µM

O=c1[nH]c(CN(CCO)CCO)nc2c1C1(CCCCC1)Cc1ccccc1-2
inactive: activity change, negative = inhibition [1] 8.29% | activity, negative = inhibition [2] -8.23% | Potency [3] > 20.6 µM

CC1(C)Cc2c(sc3c2C2=NCCN2C=N3)CO1
inactive: activity change, negative = inhibition [1] 12.7% | activity, negative = inhibition [2] 1.72% | Potency [3] > 20.6 µM

C[C@]12CC[C@@H]3c4ccc(O)cc4C(=O)C[C@H]3[C@@H]1CC[C@@H]2O
inactive: activity change, negative = inhibition [1] 0.317% | activity, negative = inhibition [2] -2.37% | Potency [3] > 20.6 µM

CC1(C)C2CCC1(C)C(NC(=O)CCN1CCCCC1)C2 (configuration not stated)
inactive: activity change, negative = inhibition [1] 6.22% | activity, negative = inhibition [2] 8.36% | Potency [3] > 20.6 µM

CCOc1ccc(C2C=C(c3ccccc3)Nc3ncnn32)cc1 (configuration not stated)
inactive: activity change, negative = inhibition [1] -28.8% | activity, negative = inhibition [2] -2.5% | Potency [3] > 20.6 µM

C=CCn1c(SCC#N)nc2c(c1=O)C(C)(C)Cc1ccccc1-2
inactive: activity change, negative = inhibition [1] -2.85% | activity, negative = inhibition [2] -1.93% | Potency [3] > 20.6 µM

C=CCOC(=O)C(C#N)c1nc2ccccc2nc1N1CCN(c2ccccc2OCC)CC1 (configuration not stated)
inactive: activity change, negative = inhibition [1] 9.88% | activity, negative = inhibition [2] 2.33% | Potency [3] > 20.6 µM

CCSc1nnc(NC(=O)C(C(F)(F)F)C(F)(F)F)s1
inactive: activity change, negative = inhibition [1] -16.3% | activity, negative = inhibition [2] -21.8% | Potency [3] > 20.6 µM

CC(C)C1=C2OC(N)=C(C#N)C(C#N)=C2C(C)CC1 (configuration not stated)
inactive: activity change, negative = inhibition [1] -2.44% | activity, negative = inhibition [2] 5.25% | Potency [3] > 20.6 µM

CCCCOC(=O)C(C)c1c(C)[nH]c(=S)[nH]c1=O (configuration not stated)
inactive: activity change, negative = inhibition [1] 7.17% | activity, negative = inhibition [2] -3.5% | Potency [3] > 20.6 µM

C=CC[N+](C)(C)CCCNC(=O)/C=N/O
inactive: activity change, negative = inhibition [1] 6.86% | activity, negative = inhibition [2] 4.74% | Potency [3] > 20.6 µM

CC1(C)Cc2c(sc3nc4n(c(=N)c23)CCCCC4)CO1
inactive: activity change, negative = inhibition [1] 19.2% | activity, negative = inhibition [2] 3.32% | Potency [3] > 20.6 µM

CCOc1nc(SCCOc2ccc(C)cc2)nc(N(C)C)n1
inactive: activity change, negative = inhibition [1] -8.15% | activity, negative = inhibition [2] -4.82% | Potency [3] > 20.6 µM

CCC(=O)Nc1nc2ccccc2n1Cc1ccccc1C
inactive: activity change, negative = inhibition [1] 28.7% | activity, negative = inhibition [2] 2.77% | Potency [3] > 20.6 µM

CCOc1ccc(N2C(=O)CC(N)C2=O)cc1 (configuration not stated)
inactive: activity change, negative = inhibition [1] -19.2% | activity, negative = inhibition [2] -5.4% | Potency [3] > 20.6 µM

COc1ccc(C2NC(=O)NC(O)(C(F)(F)F)C2C(=O)c2ccc(F)cc2)cc1 (configuration not stated)
inactive: activity change, negative = inhibition [1] -8.86% | activity, negative = inhibition [2] -0.989% | Potency [3] > 20.6 µM

CCn1cc(C(=O)NCCc2ccccc2)c(=O)c2cc(F)c(N3CCN(C)CC3)cc21
inactive: activity change, negative = inhibition [1] -9.7% | activity, negative = inhibition [2] -5.45% | Potency [3] > 20.6 µM

CC12CN3CC(C)(CN(C1)C3c1ccc(Br)cc1O)C2 (configuration not stated)
inactive: activity change, negative = inhibition [1] -9.61% | activity, negative = inhibition [2] -0.00253% | Potency [3] > 20.6 µM

Cc1ccc(-c2ccc(/C=N/c3ncn[nH]3)o2)cc1Cl
inactive: activity change, negative = inhibition [1] 1.81% | activity, negative = inhibition [2] -7.79% | Potency [3] > 20.6 µM

COC(=O)CSc1nc2sc3c(c2c(=O)n1C1CCCCC1)CCN(C)C3
inactive: activity change, negative = inhibition [1] -11.2% | activity, negative = inhibition [2] -5.31% | Potency [3] > 20.6 µM

COc1ccc(CN(C#N)c2nc(SC)nc(N(C)C)n2)cc1
inactive: activity change, negative = inhibition [1] -3.69% | activity, negative = inhibition [2] 2.92% | Potency [3] > 20.6 µM

CC(=O)OCC(=O)[C@@]1(O)CC[C@H]2[C@@H]3CCC4=CC(=O)CC[C@]4(C)[C@H]3[C@@H](O)C[C@@]21C
inactive: activity change, negative = inhibition [1] 11.1% | activity, negative = inhibition [2] -11.6% | Potency [3] > 20.6 µM

COc1ccc2c(c1OC)C(=O)N1c3ccccc3C(=O)N(c3ccccc3)C21 (configuration not stated)
inactive: activity change, negative = inhibition [1] -9.35% | activity, negative = inhibition [2] 0.163% | Potency [3] > 20.6 µM

CCOC(=O)c1c(NC(=O)CCN2CCOCC2)sc2c1CC(C)(C)OC2
inactive: activity change, negative = inhibition [1] -21.7% | activity, negative = inhibition [2] -5.77% | Potency [3] > 20.6 µM

COc1cccc(CNc2ccc(Br)cn2)c1O
inactive: activity change, negative = inhibition [1] -25.3% | activity, negative = inhibition [2] -14.6% | Potency [3] > 20.6 µM

Cc1ccc(Cn2ncc3c(N4CCN(Cc5ccc(Cl)cc5)CC4)ncnc32)cc1
inactive: activity change, negative = inhibition [1] -8.19% | activity, negative = inhibition [2] -14.5% | Potency [3] > 20.6 µM

COc1ccc(-c2oc3ncn4nc(COc5ccccc5)nc4c3c2-c2ccc(OC)cc2)cc1
inactive: activity change, negative = inhibition [1] -11.5% | activity, negative = inhibition [2] 4.11% | Potency [3] > 20.6 µM

COc1ccc2c(c1OC)C(=O)N1c3ccccc3C(=O)N(c3ccc(F)cc3)C21 (configuration not stated)
inactive: activity change, negative = inhibition [1] -3.68% | activity, negative = inhibition [2] -12.3% | Potency [3] > 20.6 µM

CCCCc1cc(=O)oc2c(CN(C)C)c(O)c(Cl)cc12
inactive: activity change, negative = inhibition [1] -6.67% | activity, negative = inhibition [2] 14.1% | Potency [3] > 20.6 µM

CC1(C)CCN(Cc2ccccc2)C1CC#N (configuration not stated)
inactive: activity change, negative = inhibition [1] -13.4% | activity, negative = inhibition [2] 6.87% | Potency [3] > 20.6 µM

CCCCCCSC1=C(C#N)C(c2ccccc2)CC(=O)N1 (configuration not stated)
inactive: activity change, negative = inhibition [1] -25.4% | activity, negative = inhibition [2] -19.8% | Potency [3] > 20.6 µM

CCc1nc(NC2CCCCC2)c(C#N)c2c1COC(C)(C)C2
inactive: activity change, negative = inhibition [1] 7.15% | activity, negative = inhibition [2] 7.37% | Potency [3] > 20.6 µM

CCCCNC(=O)C(C#N)c1nc2ccccc2nc1N1CCN(c2ccccc2F)CC1 (configuration not stated)
inactive: activity change, negative = inhibition [1] -4.46% | activity, negative = inhibition [2] 0.859% | Potency [3] > 20.6 µM

c1ccc2c(c1)CCOC2CNCCCN1CCCCC1 (configuration not stated)
inactive: activity change, negative = inhibition [1] -0.837% | activity, negative = inhibition [2] 2.31% | Potency [3] > 20.6 µM

CCOC(=O)N1CC=C2C(C#N)=C(N)C(C#N)(C#N)[C@H](c3cccs3)[C@H]2C1
inactive: activity change, negative = inhibition [1] 6.03% | activity, negative = inhibition [2] -16% | Potency [3] > 20.6 µM

Oc1c(C=Nc2cccnc2)sc2ccccc12
inactive: activity change, negative = inhibition [1] 8.1% | activity, negative = inhibition [2] -3.68% | Potency [3] > 20.6 µM

Reference: PubChem BioAssay (NCATS)
